From PubChem BioAssay (NCATS)
Results filed as inconclusive are left out. Values without a mark were called inactive. Activity calls are given as the source filed them. Calls follow the shape of the dose curve; as a rule, active = well fitted inhibition curve with a large enough effect; inconclusive = small, poorly fitted or top-dose-only effect; inactive = flat fitted curve, though single readings scatter. Non-standard residues stand in square brackets, D forms with d. Residues, ends and D or L forms follow the SMILES beside them. *: point of attachment. Nva = CCC[C@H](N)C(=O)O; Cbz = O=C(OCc1ccccc1)*

System: CRL-7250
Test: Cytotoxic Profiling of Annotated Libraries Using Quantitative High-Throughput Screening (AID 1296008); also: nearly all actives have a fitted effect of over 60% in size
Conditions: Five cell lines viability, CellTiter-Glo ATP luminescence, 48-72 h; max response: hits give low values
Procedure, shortened: (§1)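 Cells exposed to compounds for 48 or 72 hr at 37 degrees Celsius. Viability read as ATP-coupled luminescence with CellTiter-Glo after 10 min at room temperature.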
% is scaled to controls: 0 for no effect and ±100 for the full control effect; potency is read from the fitted curve at half-maximal effect.

Question: With `CON=C(C(=O)N[C@@H]1C(=O)N2C(C(=O)O)=C(Cn3ccc(=N)n3CCO)CS[C@H]12)c1csc(N)n1` as the compound, how does the max response read?
Answer: Its max response is -8.38%.

Question: How did the Potency turn out when `CCN(C(=O)c1c(O)c2c(Cl)cccc2n(C)c1=O)c1ccccc1` was run?
Answer: The Potency was 5900 nM (active).

Question: With `COc1ccc(C=Cc2cc(OC)c(OC)c(OC)c2)cc1NC(=O)[C@H](N)CO` as the compound, how does the Potency read?
Answer: Its Potency is 33.2 nM (active).

Question: How did the max response turn out when `O=C(O)CCCCCC(=O)NN=C1CCCC1` was run?
Answer: Its max response is 1.92%.

Question: With `Cn1cc(C=CC(=O)c2cccc(F)c2)cc1C=CC(=O)NO` as the compound, how does the max response read?
Answer: The max response was -7.49%.

Question: How did the max response turn out when `Nc1ccn(C2CO[C@H](CO)O2)c(=O)n1` (stereo partly drawn) was run?
Answer: The max response was -10.6%.

Question: Which outcome does the source give for `CC1(C)CC(O)CC(C)(C)N1[O]` here?
Answer: The outcome was “inactive”.

Question: Which max response does the source give for `CC[C@H](CC[C@@H](C)[C@H]1CC[C@H]2[C@@H]3CC=C4C[C@@H](O)CC[C@]4(C)[C@@H]3CC[C@]12C)C(C)C` here?
Answer: Its max response is -0.624%.

Question: `Cn1cc(CNCC2CCN(c3ncc(C(=O)NO)cn3)CC2)c2ccccc21` was tested. Which Potency did it give?
Answer: The Potency was 332 nM (active).

Question: `C=C(C)[C@@H]1CC[C@]2(C(=O)O)CC[C@]3(C)[C@H](CC[C@@H]4[C@@]5(C)CC[C@H](O)C(C)(C)[C@@H]5CC[C@]43C)[C@@H]12` was tested. Which max response did it give?
Answer: The max response was -12.6%.

Question: `Cc1ccc2nc(NCCN)c3ncc(C)n3c2c1` was tested. Which Potency did it give?
Answer: The Potency was 16600 nM (active).

Question: `CCC[C@@H](C=O)NC(=O)[C@H](CC(C)C)NC(=O)[C@H](CC(C)C)NC(=O)OCc1ccccc1` (Cbz-Leu-Leu-[Nva]-aldehyde) was tested. Which Potency did it give?
Answer: Its Potency is 4180 nM (active).

Question: For `CN(CC(=O)N(Cc1ccc(C2CCCCC2)cc1)c1ccc(C(=O)O)c(O)c1)S(=O)(=O)c1c(F)c(F)c(F)c(F)c1F`, which outcome is on record?
Answer: Its outcome is “inactive”.

Question: For `CN(C)c1ccc(C(=O)NCCCCCCC(=O)NO)cc1`, which Potency is on record?
Answer: Its Potency is 2640 nM (active).

Question: For `Cc1ncc(-c2ccnc(Nc3ccc(S(C)(=O)=O)cc3)n2)n1C(C)C`, which Potency is on record?
Answer: The Potency was 3720 nM (active).

Question: With `N#Cc1c(NC(=O)c2cccc3ccccc23)sc2c1CCCC2` as the compound, how does the Potency read?
Answer: The Potency was 1320 nM (active).

Question: With `CC(C)(C)[N+]([O-])=Cc1ccc(S(=O)(=O)O)cc1S(=O)(=O)O` as the compound, how does the max response read?
Answer: Its max response is 1.88%.

Question: How did the outcome turn out when `c1coc(CNc2ncnc3nc[nH]c23)c1` was run?
Answer: Its outcome is “inactive”.

Question: With `COc1cccc2c1C(=O)c1c(O)c3c(c(O)c1C2=O)C[C@@](O)(C(=O)CO)C[C@H]3O[C@H]1C[C@H](N)[C@H](O)[C@H](C)O1` as the compound, how does the Potency read?
Answer: Its Potency is 418 nM (active).

Question: Which max response does the source give for `COc1cc(C(C)C)c(Oc2cnc(NC(CO)CO)nc2N)cc1I` here?
Answer: Its max response is 3.93%.

Question: Which Potency does the source give for `CCOC(=O)N1CCN([N+]([O-])=NOc2ccc([N+](=O)[O-])cc2C#N)CC1` here?
Answer: The Potency was 5260 nM (active).

Question: With `Cc1onc(-c2ccccc2)c1C(=O)N[C@@H]1C(=O)N2[C@@H](C(=O)O)C(C)(C)S[C@@H]12` as the compound, how does the max response read?
Answer: The max response was -3.26%.

Question: Which max response does the source give for `COc1ccc(C(C)=O)c(O)c1` here?
Answer: Its max response is -6.37%.

Question: With `CC(C(C)N1CC(=O)NC(=O)C1)N1CC(=O)NC(=O)C1` (stereo not drawn) as the compound, how does the outcome read?
Answer: Its outcome is “inactive”.

Question: For `Cc1cc(C(=O)NOCCO)c(Nc2ccc(I)cc2F)n(C)c1=O`, which Potency is on record?
Answer: The Potency was 743 nM (active).

System: HEK293
Test: as above
Conditions: Five cell lines viability, CellTiter-Glo ATP luminescence, 48-72 h; max response: hits give low values
Procedure, shortened: as §1

Question: With `CC(C)(O)Cn1c(NC(=O)c2ccc(-c3cn[nH]c3)s2)nc2cc(CN3CCOCC3)ccc21` as the compound, how does the Potency read?
Answer: The Potency was 526 nM (active).

Question: With `C[C@@H]1C(=O)O[C@H]2CC34[C@H]5C[C@@H](C(C)(C)C)C36[C@H](OC(=O)[C@@H]6O)O[C@@]4(C(=O)O5)[C@]21O` (stereo partly drawn) as the compound, how does the max response read?
Answer: Its max response is 3.06%.

Question: For `C=CC(=O)Nc1cccc(Nc2nc(NC3CCC(N(C)C)CC3)nc3c2ncn3C(C)C)c1` (stereo not drawn), which Potency is on record?
Answer: Its Potency is 1320 nM (active).

Question: For `O=C1NC(O)CCN1[C@@H]1O[C@H](CO)[C@H](O)[C@H]1O` (stereo partly drawn), which max response is on record?
Answer: Its max response is -3.17%.

Question: For `CC1=C(C(=O)Nc2cc3cn[nH]c3cc2F)C(c2ccc(Cl)cc2F)N=C(c2ccnc(Cl)c2)N1` (stereo not drawn), which Potency is on record?
Answer: Its Potency is 13200 nM (active).

Question: With `N#Cc1ccc(COC[C@H]2O[C@@H](n3c(NCc4ccc(Cl)c(Cl)c4)nc4c(N)ncnc43)[C@@H](O)[C@@H]2O)cc1` as the compound, how does the Potency read?
Answer: Its Potency is 16600 nM (active).

Question: For `N#Cc1cc(NC(=O)Nc2nnc(-c3ccncc3)s2)ccc1-c1cn[nH]c1`, which outcome is on record?
Answer: Its outcome is “inactive”.

Question: For `Cc1cnc(NC(=O)Nc2cc(Br)c(C)cc2OC[C@@H]2CNCCO2)cn1`, which Potency is on record?
Answer: Its Potency is 1320 nM (active).

Question: Which max response does the source give for `N#CNC(=NCCCCCCOc1ccc(Cl)cc1)Nc1ccncc1` here?
Answer: The max response was -111%.

Question: With `COc1ccc(C[C@@H](C)[C@@H](C)Cc2ccc(OC)c(OC)c2)cc1OC` as the compound, how does the Potency read?
Answer: Its Potency is 2640 nM (active).

Question: With `CCc1nc(-c2cccc(C)c2)c(-c2ccnc(NC(=O)c3ccccc3)c2)s1` as the compound, how does the Potency read?
Answer: Its Potency is 14800 nM (active).

Question: Which max response does the source give for `N#CC(=C(O)c1ccc(Cl)cc1Cl)c1nc2cc(Cl)ccc2c(=O)[nH]1` here?
Answer: Its max response is 1.08%.

Question: How did the max response turn out when `CN(C)CC[C@H](c1ccc(Cl)cc1)c1ccccn1` was run?
Answer: The max response was -15.3%.

Question: How did the max response turn out when `CON=C(C(=O)N[C@@H]1C(=O)N2C(C(=O)O)=C(Cn3ccc(=N)n3CCO)CS[C@H]12)c1csc(N)n1` was run?
Answer: Its max response is -24.1%.

Question: How did the Potency turn out when `CCN(C(=O)c1c(O)c2c(Cl)cccc2n(C)c1=O)c1ccccc1` was run?
Answer: Its Potency is 4180 nM (active).

Question: How did the Potency turn out when `COc1ccc(C=Cc2cc(OC)c(OC)c(OC)c2)cc1NC(=O)[C@H](N)CO` was run?
Answer: Its Potency is 3.7 nM (active).

Question: Which outcome does the source give for `O=C(O)CCCCCC(=O)NN=C1CCCC1` here?
Answer: Its outcome is “inactive”.

Question: `Cn1cc(C=CC(=O)c2cccc(F)c2)cc1C=CC(=O)NO` was tested. Which outcome did it give?
Answer: The outcome was “inactive”.

Question: `Nc1ccn(C2CO[C@H](CO)O2)c(=O)n1` (stereo partly drawn) was tested. Which max response did it give?
Answer: The max response was -12.3%.

Question: Which outcome does the source give for `CC1(C)CC(O)CC(C)(C)N1[O]` here?
Answer: Its outcome is “inactive”.

Question: Which max response does the source give for `CC[C@H](CC[C@@H](C)[C@H]1CC[C@H]2[C@@H]3CC=C4C[C@@H](O)CC[C@]4(C)[C@@H]3CC[C@]12C)C(C)C` here?
Answer: The max response was -8.75%.

Question: `Cn1cc(CNCC2CCN(c3ncc(C(=O)NO)cn3)CC2)c2ccccc21` was tested. Which Potency did it give?
Answer: The Potency was 187 nM (active).

Question: `C=C(C)[C@@H]1CC[C@]2(C(=O)O)CC[C@]3(C)[C@H](CC[C@@H]4[C@@]5(C)CC[C@H](O)C(C)(C)[C@@H]5CC[C@]43C)[C@@H]12` was tested. Which max response did it give?
Answer: Its max response is -13.5%.

Question: Which Potency does the source give for `Cc1ccc2nc(NCCN)c3ncc(C)n3c2c1` here?
Answer: The Potency was 4180 nM (active).

Question: Which Potency does the source give for `CCC[C@@H](C=O)NC(=O)[C@H](CC(C)C)NC(=O)[C@H](CC(C)C)NC(=O)OCc1ccccc1` (Cbz-Leu-Leu-[Nva]-aldehyde) here?
Answer: The Potency was 3720 nM (active).

Question: For `CN(CC(=O)N(Cc1ccc(C2CCCCC2)cc1)c1ccc(C(=O)O)c(O)c1)S(=O)(=O)c1c(F)c(F)c(F)c(F)c1F`, which outcome is on record?
Answer: The outcome was “inactive”.

Question: How did the Potency turn out when `CN(C)c1ccc(C(=O)NCCCCCCC(=O)NO)cc1` was run?
Answer: Its Potency is 1870 nM (active).

Question: Which Potency does the source give for `Cc1ncc(-c2ccnc(Nc3ccc(S(C)(=O)=O)cc3)n2)n1C(C)C` here?
Answer: Its Potency is 4610 nM (active).

Question: How did the Potency turn out when `N#Cc1c(NC(=O)c2cccc3ccccc23)sc2c1CCCC2` was run?
Answer: The Potency was 372 nM (active).

Question: How did the max response turn out when `CC(C)(C)[N+]([O-])=Cc1ccc(S(=O)(=O)O)cc1S(=O)(=O)O` was run?
Answer: Its max response is -0.289%.

Question: Which outcome does the source give for `c1coc(CNc2ncnc3nc[nH]c23)c1` here?
Answer: Its outcome is “inactive”.

Question: For `COc1cccc2c1C(=O)c1c(O)c3c(c(O)c1C2=O)C[C@@](O)(C(=O)CO)C[C@H]3O[C@H]1C[C@H](N)[C@H](O)[C@H](C)O1`, which Potency is on record?
Answer: Its Potency is 59 nM (active).

Question: With `COc1cc(C(C)C)c(Oc2cnc(NC(CO)CO)nc2N)cc1I` as the compound, how does the max response read?
Answer: The max response was -7.36%.

Question: `CCOC(=O)N1CCN([N+]([O-])=NOc2ccc([N+](=O)[O-])cc2C#N)CC1` was tested. Which Potency did it give?
Answer: The Potency was 3320 nM (active).

Question: How did the max response turn out when `Cc1onc(-c2ccccc2)c1C(=O)N[C@@H]1C(=O)N2[C@@H](C(=O)O)C(C)(C)S[C@@H]12` was run?
Answer: Its max response is -0.866%.

Question: `COc1ccc(C(C)=O)c(O)c1` was tested. Which max response did it give?
Answer: Its max response is 0.614%.

Question: With `CC(C(C)N1CC(=O)NC(=O)C1)N1CC(=O)NC(=O)C1` (stereo not drawn) as the compound, how does the Potency read?
Answer: The Potency was 1660 nM (active).

Question: How did the max response turn out when `Cc1cc(C(=O)NOCCO)c(Nc2ccc(I)cc2F)n(C)c1=O` was run?
Answer: The max response was -3.43%.
